D1 agonist: activates the human D1 dopamine receptor; P21728; HEK293 T-REx D1 cells, calcium flux, agonist mode; 1% of 360,000 active; activation, % at 2 µM; in the data active = activation above about 30%
Target sequence (P21728 whole entry, looked up): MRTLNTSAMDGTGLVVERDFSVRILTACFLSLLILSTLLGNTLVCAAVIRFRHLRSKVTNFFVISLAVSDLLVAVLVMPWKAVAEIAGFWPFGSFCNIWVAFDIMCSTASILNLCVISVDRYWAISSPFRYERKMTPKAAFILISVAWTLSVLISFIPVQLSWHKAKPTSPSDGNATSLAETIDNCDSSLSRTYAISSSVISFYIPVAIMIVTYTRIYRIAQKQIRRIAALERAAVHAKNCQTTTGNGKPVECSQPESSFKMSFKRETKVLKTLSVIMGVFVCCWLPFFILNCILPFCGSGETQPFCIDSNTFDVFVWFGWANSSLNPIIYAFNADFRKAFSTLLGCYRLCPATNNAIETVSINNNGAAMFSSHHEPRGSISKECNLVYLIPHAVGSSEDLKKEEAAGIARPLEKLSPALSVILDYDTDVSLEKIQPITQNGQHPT
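Inducible HEK293 T-REx D1 cells, force-coupled to calcium signalling, were plated at 4000 cells/well with tetracycline and held overnight at 30 C. After no-wash calcium dye loading, compound-evoked calcium rise over 180 s flagged agonists.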
D1 potentiator: enhances dopamine response at the human D1 receptor. HEK293 TREx D1 cells, calcium flux, dopamine EC20 potentiation. P21728. potentiation, % at 10 µM. AID 504651. 0.036% of 360,000 active; in the data active = potentiation above about 30%
USP2a inh: USP2a (human) protease inhibition; USP2 core, Ub-CHOP2 coupled fluorogenic reporter, 485/531; Potency, µM (top dose mostly 38.3 µM), actives largely listed as inhibitors; 0.01% of 330,000 active
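Deubiquitinase activity read as fluorescence (485/531 nm) after Ub-CHOP2 cleavage activates the enterokinase reporter on its substrate; USP2 core 10nM, Ub-CHOP2 and substrate 25nM each, 30min compound preincubation then 60min RT; data normalized to NEM, curves fitted.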
Eya2 phos inh: blocks the phosphatase activity of human Eya2 | 0.006% of 330,000 active | recombinant Eya2, OMFP fluorescence dephosphorylation (OMFP is methylfluorescein phosphate) | AID 488837 | O00167 | Potency, µM (titrated, usually from 76.9 µM), hits mostly inhibitors
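Eya2 (0.2 uM) preincubated 10 min at ambient with compound, then OMFP substrate added at 50 uM; 10 min reaction in 50 mM HEPES pH 7.5, 50 mM NaCl, 5 uM MgCl2, 0.05% BSA, 1 mM DTT. Fluorescence read at Ex 485/Em 525 nm.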
D1 antag: blocks dopamine activation of the human D1 receptor. HEK293 TREx D1 cells, calcium flux, dopamine EC80; active compounds read low. activity change, negative = inhibition, % at 10 µM. 3.2% of 360,000 active; in the data active = activity change below about -30%
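Inducible Hek293 Trex D1 cells (tetracycline, overnight, 30 C). Calcium dye 30–90 min RT. Antagonist mode: EC80 dopamine added after 180 s compound read.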
GALK inh: blocks human galactokinase activity; P51570; Purified GALK, Kinase-Glo residual ATP luminescence; Potency, µM (titrated, usually from 57.5 µM), hits mostly inhibitors; 0.007% of 270,000 active
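5 nM enzyme, 35 uM ATP, 100 uM galactose, 20 mM HEPES pH8.0, 5 mM MgCl2; 1 h RT; residual ATP by Kinase-Glo Plus luminescence, qHTS format.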
Numbers stand for hits; . = inactive; ? = inconclusive; / = not tested or not shown. In the library only some 3.9% were active in any assay of this set; here they are far more common. Unless noted, calls come from the whole dose curve; as a rule, active = well fitted inhibition curve with a large enough effect; inconclusive = small, poorly fitted or top-dose-only effect, or effect the other way; inactive = flat fitted curve, though single readings scatter.

SMILES | D1 agonist | D1 potentiator | USP2a inh | Eya2 phos inh | D1 antag | GALK inh
NS(=O)(=O)c1ccc(NC(=O)c2cccc3ccccc23)cc1 | . | . | . | . | -35.5 | .
COCCCNC(=O)c1c(NC(=O)c2nc(S(C)(=O)=O)ncc2Cl)sc2c1CCCC2 | . | . | / | / | . | /
CN1C(C(=O)c2ccccc2)=C(OC(=O)c2ccc(Br)cc2)c2ccccc2S1(=O)=O | . | . | / | / | . | /
COc1ccc(N(CC(=O)N/N=C/c2ccc(-c3ccc([N+](=O)[O-])cc3)o2)S(=O)(=O)c2ccc(C)cc2)cc1 | 73.1 | . | . | . | . | .
CN(Cc1ccccc1)C(=O)c1ccc(NC(=O)Cc2cccc(NC(=O)C3CCN(C(=O)C4CC4)CC3)c2)cc1 | 252 | . | . | . | . | /
CCOC(=O)C1CCN(S(=O)(=O)c2ccc3[nH]c(=O)oc3c2)CC1 | . | . | . | . | . | .
Cc1ccc(-c2[nH]ncc2CNCCc2cnn(-c3ccccc3)c2)cc1C | 34.1 | . | . | . | . | .
Cc1cc(=O)n2nc(N3CCCC(C(=O)NCCc4ccc(Cl)cc4)C3)sc2n1 (stereo not drawn) | . | . | . | . | -35 | .
CCOc1ccccc1NC(=O)c1nnn(CC(=O)Nc2ccc(OC)c(OC)c2)c1N | . | . | / | / | . | /
COc1cc2[nH]c(=O)n(CCCC(=O)NCc3ccccc3Cl)c(=O)c2cc1OC | . | . | / | / | . | /
CC1CCN(CC(=O)N2c3ccccc3CCc3ccccc32)CC1 | . | . | . | . | . | .
COc1ccc(C(=O)NCCC(=O)NCc2cc(=O)n(C)c(=O)n2C)cc1 | . | . | . | . | -51 | .
COc1ccc(NS(=O)(=O)c2ccc(OCC(=O)N3CCOCC3)cc2)cc1 | . | . | . | . | . | .
O=[N+]([O-])c1ccc(Nc2ccc3ccccc3c2)nc1 | . | . | . | . | -34 | .
CC1CCCCN1C(=O)CSc1nnc2c(n1)[nH]c1ccc(F)cc12 (stereo not drawn) | . | . | . | . | . | .
Cc1ccc2[nH]c3c(N4CCc5ccccc5C4)ncnc3c2c1 | . | . | . | . | -60.6 | /
O=[N+]([O-])c1ccc(N(c2ccccc2)c2ccccc2)cc1 | 42.0 | . | . | . | . | .
Fc1ccc(-n2ncc3c(Nc4ccc(Oc5ccc(Cl)cc5)cc4)ncnc32)cc1 | . | . | / | / | . | /
O=C(Cn1cc(S(=O)(=O)N2CCCC2)c(S(=O)(=O)N2CCCC2)c1)Nc1ccccc1 | . | . | / | / | . | /
Cc1[nH]c(C(=O)O)c(C)c1C(=O)OC(C)C | . | . | . | . | -53 | .
CSc1cccc(N2CC(C(=O)Nc3ccccc3N3CCCC3)CC2=O)c1 (stereo not drawn) | . | . | . | . | -32 | /
O=C(Nc1ccc(Cl)cc1)C(NS(=O)(=O)c1cccs1)c1ccccc1 (stereo not drawn) | . | . | / | / | . | /
CCOc1ccc2[nH]c(=O)c(CN(Cc3ccco3)Cc3nnnn3Cc3ccccc3)cc2c1 | . | . | . | . | -44.2 | .
Cc1c(NC(=O)c2ccc(C(C)(C)C)cc2)cccc1[N+](=O)[O-] | . | . | . | . | -42 | .
O=C(CCS(=O)(=O)c1cccc2nsnc12)Nc1ccc(F)cc1 | . | . | / | / | . | /
SMILES | D1 agonist | D1 potentiator | USP2a inh | Eya2 phos inh | D1 antag | GALK inh
Cc1ccc(-n2c(=O)[nH]c3cc(C(=O)NCCc4ccccc4)ccc3c2=O)cc1 | . | . | / | / | . | /
CCCCNc1nc(Oc2ccc(=O)n(C)n2)nc(N(C)C)n1 | . | . | / | / | . | /
Cc1ccc(Cn2ncc3c(NCCN(C)C)ncnc32)cc1 | . | . | . | . | . | /
CCOCC(O)CNc1ccccc1 (stereo not drawn) | . | . | . | . | . | .
Cc1cc2c(s1)c1cnn(Cc3c(F)c(F)c(C)c(F)c3F)c(=O)c1n2C | . | . | / | / | . | /
Cc1ccc(S(=O)(=O)N2CCCCC2)cc1NC(=O)Cn1ccsc1=N | . | . | . | . | -39 | .
CC(=O)C1=NOC2C(=O)N(c3ccc(Cl)cc3)C(=O)C12 (stereo not drawn) | 50 | . | . | . | . | .
Cc1cccc(Cn2c(COc3ccc(Cl)cc3)nc3ccccc32)c1 | 32 | . | / | / | . | /
Cc1nn2c(N3CCN(CCO)CC3)c3c(nc2c1-c1ccccc1)CCCC3 | . | . | . | . | -65.8 | .
Cc1ccc(C(=O)N2CCc3cc(CNC(=O)CCc4ccccc4)ccc32)cc1 | . | . | / | / | . | /
COc1cc(OC)c(NC(=O)Cn2c(=O)oc3cc(S(=O)(=O)N4CCCC4)ccc32)cc1Cl | . | . | / | / | . | /
Cc1ccc(C(=O)C(C)Oc2cccc(NC(=O)c3ccco3)c2)cc1 (stereo not drawn) | 42 | . | . | . | . | .
COc1ccc(-c2oc3cc(O)c(OC)c(O)c3c(=O)c2OC)cc1 | . | . | . | . | -30 | .
Cc1cc2oc(C(=O)Nc3sc4c(c3C(=O)NCc3ccco3)CCC4)cc(=O)c2cc1C | . | . | / | / | . | /
O=C(NC1=NCCS1)c1sc2cc(Cl)cc(Cl)c2c1Cl | . | . | . | . | -33.7 | .
N#C/C(=C/c1ccncc1)c1nc2ccccc2c(=O)[nH]1 | . | . | . | . | . | /
O=C(COCc1cc(-c2cccs2)on1)N1CCN(c2cccc(Cl)c2)CC1 | . | . | / | / | . | /
Cc1nnc(N2CCCC(C(=O)NCCc3ccccc3)C2)c2nn(-c3ccccc3)c(C)c12 (stereo not drawn) | . | . | / | / | . | /
Cc1ccc(Cn2c(C(=O)Nc3cccc(Cl)c3)cc3sccc32)cc1 | . | . | / | / | . | /
Nc1nc(Nc2ccccc2)nc(NCc2ccco2)c1[N+](=O)[O-] | . | . | . | . | . | .
CCCCCCCCCCCCCCCCCCOC[C@H](COP(=O)([O-])OCC[N+](C)(C)C)OC | / | / | / | 25.1µM | / | /
CCOc1ccc(S(=O)(=O)N(CC(=O)NCCSc2ccc(C)cc2)c2ccccc2)cc1 | . | . | / | / | . | /
CC(C)COP(=O)(c1ccc(N(C)C)cc1)C(O)c1cccnc1 (stereo not drawn) | . | . | . | . | -86 | .
COc1ccc(CCNC(=O)Cn2cc(C(=O)c3ccccc3)c(=O)c3ccc(C)nc32)cc1OC | . | . | / | / | . | /
O=C(NC12CC3CC(CC(C3)C1)C2)c1ccc([N+](=O)[O-])o1 | . | . | . | . | -48 | .
CC(C)N1CCc2c(sc(NC(=O)c3ccc(S(=O)(=O)N(C)C4CCCCC4)cc3)c2C(N)=O)C1 | 65.7 | . | / | / | . | /
CC(Oc1ccc(Cl)cc1Cl)C(=O)Nc1ccc(N2CCN(C)CC2)cc1 (stereo not drawn) | . | . | . | . | -60.0 | .

Compound activity deposited in PubChem BioAssay by National Center for Advancing Translational Sciences (NCATS).
